The list shows a part of the results. A number with no mark means an inactive call.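 Rule for the calls: active = mean percent activation across triplicates above a set limit taken from the earlier primary procaspase-3 screen; inactive = the rest.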

The results in this text go back to PubChem BioAssay AID493114 (The Scripps Research Institute Molecular Screening Center, 2011).

In the experiment the target is Caspase-3 (Homo sapiens) (UniProt P42574). Briefly: procaspase-3 activators, counter-screen for dual procaspase-3/7 activator project, biochemical, absorbance, PC-3 D3A mutant, human (AID 493114).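 Note: 0% = DMSO wells and 100% = DMSO wells with 5 µM added PC-3 D3A.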 The conditions noted are these: recombinant PC-3 D3A, Ac-DEVD-pNA absorbance 405 nm; at 8.5 µM; active compounds read high; 100% = enzyme control; aspartates 9, 28, 175 changed to alanine.
Caspase-3 (Homo sapiens), sequence (P42574 whole entry D9A/D28A/D175A): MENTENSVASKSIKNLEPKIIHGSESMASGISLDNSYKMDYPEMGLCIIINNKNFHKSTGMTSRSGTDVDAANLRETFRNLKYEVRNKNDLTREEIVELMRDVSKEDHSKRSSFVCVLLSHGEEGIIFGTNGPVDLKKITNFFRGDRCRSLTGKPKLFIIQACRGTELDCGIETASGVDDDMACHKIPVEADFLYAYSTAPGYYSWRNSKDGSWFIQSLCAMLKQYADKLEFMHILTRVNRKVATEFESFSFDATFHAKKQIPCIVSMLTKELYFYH
Turning to `COc1ccc2sc(-c3ccc(S(C)(=O)=O)cc3)c(C#Cc3cncn3C)c2c1`, the activation was -29.9%.

With `CCOC(=O)C1(CCOC)CCN(Cc2cc3ccccc3s2)CC1`, the activation was 2.49%.

`COc1ccc(-c2onc3ccc(C(C)=O)cc23)cc1`: the activation is -28%. `Fc1ccc(N2N=C(c3cccs3)CC2c2ccco2)c(F)c1` (stereo not given): the activation was -29.1%. Take `COc1ccccc1N=Cc1c(O)c2ccccc2oc1=O`: the activation is -28.6%. In the case of `COc1ccc(Nc2ncnc3sc(-c4ccccc4)cc23)c(OC)c1`, the activation is -22.7%. With `COc1ccc(/C=N/Nc2nc3ccccc3c(=O)[nH]2)cc1`, the activation was 0.42%. On to `Nc1cccc2c1C(=O)N(Cc1nnc(-c3ccccc3Br)o1)C2=O`, for which the activation is -28.5%. `CC1(C)Cc2c(C#N)c(SCc3nc4ccccc4[nH]3)nc(N3CCOCC3)c2CO1`: the activation is -28.2%. Take `O=C1OCCN1C(=O)[C@H]1[C@H](c2ccc(F)cc2)C(c2ccccc2)=NN1c1ccc(Br)cc1`: the activation is -28.8%.

On to `CCCCOC(=O)Cn1c(=O)n(CC(=O)OCCCC)c2cc(C)ccc21`, for which the activation was 2.96%. As to `CNS(=O)(=O)c1cccc(C(=O)NC2CCCc3ccccc32)c1` (stereo not given), the activation was 2.51%. To `CCN(CC)c1ccc2oc(=O)c(C)nc2c1` belongs -12.2%; to `CC(=O)Oc1ccc2c(C)c(CC(C)O)c(=O)oc2c1` (stereo not given), -29.8%. As to `COc1ccc(Nc2ncc(C(=O)N3CCN(c4ccccc4OC)CC3)c3ccccc23)cc1`, the activation was 0.74%.
